Data on one compound can be found in ChEMBL document CHEMBL1961873, “Compounds: GSK PKIS; Assays: Nanosyn kinase panel” (2012).

For assay [1], the target named is Sphingosine kinase 1 (Homo sapiens) (UniProt Q9NYA1). The conditions noted are these: at 1 µM.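 Note: mean SPHK1 inhibition value reported from the GSK PKIS kinase panel screen.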
In assay [2] the target is T1, Sphingosine kinase 2 (Homo sapiens) (UniProt Q9NRA0).
T1 sequence (whole entry): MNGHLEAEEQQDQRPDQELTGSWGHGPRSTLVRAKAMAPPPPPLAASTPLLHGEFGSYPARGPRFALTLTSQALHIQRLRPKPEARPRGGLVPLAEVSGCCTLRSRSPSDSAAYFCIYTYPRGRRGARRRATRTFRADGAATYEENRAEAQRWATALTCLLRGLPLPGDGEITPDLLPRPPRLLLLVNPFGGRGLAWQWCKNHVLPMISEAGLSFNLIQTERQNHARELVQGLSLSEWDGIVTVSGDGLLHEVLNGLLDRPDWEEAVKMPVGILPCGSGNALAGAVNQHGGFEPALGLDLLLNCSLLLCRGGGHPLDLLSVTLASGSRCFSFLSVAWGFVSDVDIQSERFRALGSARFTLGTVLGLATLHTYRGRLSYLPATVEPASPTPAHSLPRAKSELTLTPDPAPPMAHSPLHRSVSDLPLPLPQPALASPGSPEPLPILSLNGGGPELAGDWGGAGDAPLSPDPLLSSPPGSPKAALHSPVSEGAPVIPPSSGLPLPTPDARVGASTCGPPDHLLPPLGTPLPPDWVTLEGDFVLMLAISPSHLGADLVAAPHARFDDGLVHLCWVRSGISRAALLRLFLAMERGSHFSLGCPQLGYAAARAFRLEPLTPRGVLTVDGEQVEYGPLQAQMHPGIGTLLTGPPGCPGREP
To be noted: at 0.1 µM.

Assay [3] concerns the target T1, Sphingosine kinase 2 (Homo sapiens). The conditions noted are these: at 1 µM.
Assay [4] addresses Casein kinase II subunit alpha (Homo sapiens) (UniProt P68400). The conditions noted are these: at 0.1 µM.
Assay [5] shares this target. The conditions noted are these: at 1 µM.
The target in assay [6] is T2, Inhibitor of nuclear factor kappa-B kinase subunit alpha (Homo sapiens) (UniProt O15111).
T2 sequence (whole entry): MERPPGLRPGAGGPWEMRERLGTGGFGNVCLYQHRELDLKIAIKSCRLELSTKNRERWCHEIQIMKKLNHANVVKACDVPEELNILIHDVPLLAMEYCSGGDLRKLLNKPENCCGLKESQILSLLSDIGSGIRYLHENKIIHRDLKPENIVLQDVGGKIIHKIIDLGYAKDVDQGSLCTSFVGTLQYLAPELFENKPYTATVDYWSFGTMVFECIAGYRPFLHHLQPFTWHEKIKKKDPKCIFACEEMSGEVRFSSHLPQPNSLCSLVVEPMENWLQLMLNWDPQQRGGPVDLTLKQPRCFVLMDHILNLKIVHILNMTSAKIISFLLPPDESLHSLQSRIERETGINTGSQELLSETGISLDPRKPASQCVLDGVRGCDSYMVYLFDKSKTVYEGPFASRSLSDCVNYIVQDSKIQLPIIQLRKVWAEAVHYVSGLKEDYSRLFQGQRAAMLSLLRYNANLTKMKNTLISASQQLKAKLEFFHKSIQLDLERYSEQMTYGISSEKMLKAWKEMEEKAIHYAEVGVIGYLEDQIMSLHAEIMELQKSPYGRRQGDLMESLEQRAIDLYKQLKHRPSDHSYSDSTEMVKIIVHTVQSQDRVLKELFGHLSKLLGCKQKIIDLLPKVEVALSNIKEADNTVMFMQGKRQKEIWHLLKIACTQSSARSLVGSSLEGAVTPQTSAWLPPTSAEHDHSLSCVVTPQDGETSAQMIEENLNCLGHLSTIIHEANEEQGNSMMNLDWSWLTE
To be noted: at 0.1 µM.

Assay [7] has as its target T2, Inhibitor of nuclear factor kappa-B kinase subunit alpha (Homo sapiens). The conditions noted are these: at 1 µM.
Assay [8] concerns the target T3, Inhibitor of nuclear factor kappa-B kinase subunit beta (Homo sapiens) (UniProt O14920).
T3 sequence (whole entry): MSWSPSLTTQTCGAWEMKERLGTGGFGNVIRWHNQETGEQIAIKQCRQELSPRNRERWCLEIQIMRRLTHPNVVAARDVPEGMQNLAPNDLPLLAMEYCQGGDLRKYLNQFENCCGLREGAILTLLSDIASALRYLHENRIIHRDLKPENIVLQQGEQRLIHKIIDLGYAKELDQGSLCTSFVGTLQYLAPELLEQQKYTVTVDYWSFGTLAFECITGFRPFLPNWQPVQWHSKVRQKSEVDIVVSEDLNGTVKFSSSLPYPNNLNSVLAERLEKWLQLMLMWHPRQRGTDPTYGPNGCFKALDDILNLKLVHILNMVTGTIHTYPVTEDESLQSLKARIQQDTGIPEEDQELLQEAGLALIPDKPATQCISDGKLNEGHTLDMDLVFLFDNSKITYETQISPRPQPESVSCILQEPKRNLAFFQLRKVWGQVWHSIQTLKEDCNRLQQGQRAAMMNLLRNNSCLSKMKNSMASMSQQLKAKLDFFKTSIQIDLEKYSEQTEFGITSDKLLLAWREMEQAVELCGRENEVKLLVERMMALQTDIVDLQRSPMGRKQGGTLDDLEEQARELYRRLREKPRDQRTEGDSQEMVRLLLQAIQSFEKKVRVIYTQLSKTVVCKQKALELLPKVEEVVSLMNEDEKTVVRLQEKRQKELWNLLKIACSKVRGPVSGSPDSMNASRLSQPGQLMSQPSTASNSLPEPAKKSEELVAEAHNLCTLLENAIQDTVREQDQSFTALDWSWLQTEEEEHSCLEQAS
The conditions noted are these: at 0.1 µM.

The target of assay [9] is T3, Inhibitor of nuclear factor kappa-B kinase subunit beta (Homo sapiens). To be noted: at 1 µM.
For assay [10], the target named is T4, Inhibitor of nuclear factor kappa-B kinase subunit epsilon (Homo sapiens) (UniProt Q14164).
T4 sequence (whole entry): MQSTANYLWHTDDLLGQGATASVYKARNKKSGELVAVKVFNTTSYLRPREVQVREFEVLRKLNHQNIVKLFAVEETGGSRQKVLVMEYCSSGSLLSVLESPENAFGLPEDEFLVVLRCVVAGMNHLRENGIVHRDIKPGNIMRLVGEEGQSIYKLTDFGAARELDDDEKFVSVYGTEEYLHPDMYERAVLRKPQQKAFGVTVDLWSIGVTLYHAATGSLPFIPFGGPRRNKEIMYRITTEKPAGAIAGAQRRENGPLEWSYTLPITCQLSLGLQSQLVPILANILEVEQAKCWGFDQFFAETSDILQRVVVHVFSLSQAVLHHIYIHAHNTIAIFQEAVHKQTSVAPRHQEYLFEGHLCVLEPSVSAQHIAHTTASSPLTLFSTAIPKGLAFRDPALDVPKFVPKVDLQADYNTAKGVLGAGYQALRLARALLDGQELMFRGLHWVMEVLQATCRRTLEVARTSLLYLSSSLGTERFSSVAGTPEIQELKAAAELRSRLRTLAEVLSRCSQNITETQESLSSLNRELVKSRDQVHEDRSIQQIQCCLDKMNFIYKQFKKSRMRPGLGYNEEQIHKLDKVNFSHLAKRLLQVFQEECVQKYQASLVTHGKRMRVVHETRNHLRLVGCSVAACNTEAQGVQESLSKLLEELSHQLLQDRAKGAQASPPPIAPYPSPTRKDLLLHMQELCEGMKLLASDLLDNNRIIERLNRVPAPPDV
To be noted: at 0.1 µM.

Assay [11] deals with T4, Inhibitor of nuclear factor kappa-B kinase subunit epsilon (Homo sapiens). To be noted: at 1 µM.
Assay [12] has as its target T5, Serine/threonine-protein kinase Nek1 (Homo sapiens) (UniProt Q96PY6).
T5 sequence (whole entry): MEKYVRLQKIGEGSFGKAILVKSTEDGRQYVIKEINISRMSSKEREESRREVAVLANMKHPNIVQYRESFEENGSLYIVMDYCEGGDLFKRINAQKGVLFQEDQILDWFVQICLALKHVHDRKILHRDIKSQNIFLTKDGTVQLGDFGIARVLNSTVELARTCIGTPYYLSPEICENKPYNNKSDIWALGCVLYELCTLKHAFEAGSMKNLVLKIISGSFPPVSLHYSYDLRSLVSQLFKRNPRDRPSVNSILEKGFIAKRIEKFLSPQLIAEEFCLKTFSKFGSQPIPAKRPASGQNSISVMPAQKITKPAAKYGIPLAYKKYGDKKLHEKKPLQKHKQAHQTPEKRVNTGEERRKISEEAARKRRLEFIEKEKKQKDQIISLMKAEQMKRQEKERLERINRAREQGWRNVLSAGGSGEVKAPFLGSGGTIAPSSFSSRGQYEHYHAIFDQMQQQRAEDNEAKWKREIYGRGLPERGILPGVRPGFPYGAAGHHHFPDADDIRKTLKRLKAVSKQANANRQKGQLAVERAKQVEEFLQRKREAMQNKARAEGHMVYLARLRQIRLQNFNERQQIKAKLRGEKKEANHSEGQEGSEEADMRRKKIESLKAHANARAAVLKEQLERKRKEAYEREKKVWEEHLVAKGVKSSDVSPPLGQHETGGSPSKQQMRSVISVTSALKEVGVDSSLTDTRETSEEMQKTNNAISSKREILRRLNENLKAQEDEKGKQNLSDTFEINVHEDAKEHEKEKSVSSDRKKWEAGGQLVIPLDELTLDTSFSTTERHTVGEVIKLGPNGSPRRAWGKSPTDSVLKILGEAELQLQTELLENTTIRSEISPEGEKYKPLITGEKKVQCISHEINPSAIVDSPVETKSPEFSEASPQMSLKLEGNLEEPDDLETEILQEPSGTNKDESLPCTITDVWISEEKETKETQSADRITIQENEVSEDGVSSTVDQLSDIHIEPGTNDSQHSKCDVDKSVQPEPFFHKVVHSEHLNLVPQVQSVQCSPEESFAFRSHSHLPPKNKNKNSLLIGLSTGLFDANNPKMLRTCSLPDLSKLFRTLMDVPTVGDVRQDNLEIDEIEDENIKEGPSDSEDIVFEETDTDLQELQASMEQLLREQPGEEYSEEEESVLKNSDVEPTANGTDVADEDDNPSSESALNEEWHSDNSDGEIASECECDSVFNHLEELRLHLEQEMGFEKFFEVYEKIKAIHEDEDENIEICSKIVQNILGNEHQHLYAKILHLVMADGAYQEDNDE
To be noted: at 0.1 µM.

The target of assay [13] is T5, Serine/threonine-protein kinase Nek1 (Homo sapiens). To be noted: at 1 µM.
Assay [14] has as its target T6, Serine/threonine-protein kinase Nek2 (Homo sapiens) (UniProt P51955).
T6 sequence (whole entry): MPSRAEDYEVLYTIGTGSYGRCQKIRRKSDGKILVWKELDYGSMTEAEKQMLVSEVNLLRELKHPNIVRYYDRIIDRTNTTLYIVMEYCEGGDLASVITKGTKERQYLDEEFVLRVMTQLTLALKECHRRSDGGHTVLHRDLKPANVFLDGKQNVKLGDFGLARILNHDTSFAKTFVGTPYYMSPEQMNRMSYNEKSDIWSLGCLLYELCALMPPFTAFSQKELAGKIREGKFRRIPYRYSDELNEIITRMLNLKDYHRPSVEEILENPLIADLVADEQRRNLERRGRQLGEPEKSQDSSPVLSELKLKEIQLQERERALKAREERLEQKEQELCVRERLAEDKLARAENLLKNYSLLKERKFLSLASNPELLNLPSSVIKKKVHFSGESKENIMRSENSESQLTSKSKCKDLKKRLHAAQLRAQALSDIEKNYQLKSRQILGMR
To be noted: at 0.1 µM.

Assay [15] deals with T6, Serine/threonine-protein kinase Nek2 (Homo sapiens). To be noted: at 1 µM.
The target in assay [16] is Serine/threonine-protein kinase Nek6 (Homo sapiens) (UniProt Q9HC98). The conditions noted are these: at 0.1 µM.
Assay [17] shares this target. The conditions noted are these: at 1 µM.
Assay [18] deals with Serine/threonine-protein kinase Nek7 (Homo sapiens) (UniProt Q8TDX7). To be noted: at 0.1 µM.
The target is the same in assay [19]. The conditions noted are these: at 1 µM.
For assay [20], the target named is T7, Serine/threonine-protein kinase Nek9 (Homo sapiens) (UniProt Q8TD19).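 Note: reported value is the mean percent inhibition of NEK9.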
T7 sequence (whole entry): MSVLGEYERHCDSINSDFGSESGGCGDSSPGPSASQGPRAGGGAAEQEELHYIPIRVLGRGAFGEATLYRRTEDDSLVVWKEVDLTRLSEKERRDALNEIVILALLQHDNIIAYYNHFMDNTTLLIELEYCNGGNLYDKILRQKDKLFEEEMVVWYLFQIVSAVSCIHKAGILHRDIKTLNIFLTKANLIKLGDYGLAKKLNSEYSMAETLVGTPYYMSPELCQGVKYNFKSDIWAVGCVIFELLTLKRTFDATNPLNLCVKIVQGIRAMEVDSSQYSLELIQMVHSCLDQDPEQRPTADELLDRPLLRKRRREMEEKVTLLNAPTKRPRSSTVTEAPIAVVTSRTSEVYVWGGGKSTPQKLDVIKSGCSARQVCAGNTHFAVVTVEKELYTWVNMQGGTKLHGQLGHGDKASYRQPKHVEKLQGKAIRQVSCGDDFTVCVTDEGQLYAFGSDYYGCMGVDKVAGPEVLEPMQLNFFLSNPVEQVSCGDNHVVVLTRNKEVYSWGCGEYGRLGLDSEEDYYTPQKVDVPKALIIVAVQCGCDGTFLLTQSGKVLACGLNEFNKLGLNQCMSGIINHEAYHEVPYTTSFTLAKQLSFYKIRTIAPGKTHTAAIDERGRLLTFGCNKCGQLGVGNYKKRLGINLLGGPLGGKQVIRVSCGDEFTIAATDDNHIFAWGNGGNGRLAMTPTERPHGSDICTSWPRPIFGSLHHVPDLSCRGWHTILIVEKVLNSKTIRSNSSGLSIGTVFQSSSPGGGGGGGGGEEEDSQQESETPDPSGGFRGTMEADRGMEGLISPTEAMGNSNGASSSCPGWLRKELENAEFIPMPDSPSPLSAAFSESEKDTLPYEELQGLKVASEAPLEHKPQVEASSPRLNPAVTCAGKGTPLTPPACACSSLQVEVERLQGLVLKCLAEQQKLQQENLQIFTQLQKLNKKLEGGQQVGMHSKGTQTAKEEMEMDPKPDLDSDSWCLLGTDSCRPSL
The conditions noted are these: at 0.1 µM.

Chain of Serine/threonine-protein kinase Nek7 (Homo sapiens) (Q8TDX7 whole entry, looked up): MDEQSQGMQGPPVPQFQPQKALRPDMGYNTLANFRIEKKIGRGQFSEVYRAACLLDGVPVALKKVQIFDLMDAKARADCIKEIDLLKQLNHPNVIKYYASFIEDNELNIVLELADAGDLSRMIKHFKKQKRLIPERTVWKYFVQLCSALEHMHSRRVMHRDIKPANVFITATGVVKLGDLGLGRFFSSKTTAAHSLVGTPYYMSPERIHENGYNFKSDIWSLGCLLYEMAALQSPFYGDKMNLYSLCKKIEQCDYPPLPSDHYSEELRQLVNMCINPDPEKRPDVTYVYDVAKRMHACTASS
Chain of Casein kinase II subunit alpha (Homo sapiens) (P68400 whole entry, looked up): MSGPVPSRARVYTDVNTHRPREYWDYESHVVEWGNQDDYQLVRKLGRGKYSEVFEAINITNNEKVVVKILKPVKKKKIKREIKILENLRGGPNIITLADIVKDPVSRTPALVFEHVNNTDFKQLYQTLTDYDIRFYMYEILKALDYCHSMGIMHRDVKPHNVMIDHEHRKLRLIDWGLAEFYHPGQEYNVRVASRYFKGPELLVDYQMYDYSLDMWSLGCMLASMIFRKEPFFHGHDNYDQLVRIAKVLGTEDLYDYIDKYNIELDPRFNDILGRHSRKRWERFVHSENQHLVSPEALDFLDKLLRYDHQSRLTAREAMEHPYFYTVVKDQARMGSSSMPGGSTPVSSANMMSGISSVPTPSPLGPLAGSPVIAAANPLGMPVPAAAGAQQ
Chain of Serine/threonine-protein kinase Nek6 (Homo sapiens) (Q9HC98 whole entry): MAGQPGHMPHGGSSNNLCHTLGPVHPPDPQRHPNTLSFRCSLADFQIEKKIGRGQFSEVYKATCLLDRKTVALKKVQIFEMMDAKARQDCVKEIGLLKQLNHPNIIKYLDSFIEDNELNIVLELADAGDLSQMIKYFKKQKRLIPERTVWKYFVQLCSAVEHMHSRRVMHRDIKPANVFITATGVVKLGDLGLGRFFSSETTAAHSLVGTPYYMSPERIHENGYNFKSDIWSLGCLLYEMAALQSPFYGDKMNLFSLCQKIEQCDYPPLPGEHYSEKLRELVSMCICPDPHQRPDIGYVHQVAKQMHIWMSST
Chain of Sphingosine kinase 1 (Homo sapiens) (Q9NYA1 whole entry): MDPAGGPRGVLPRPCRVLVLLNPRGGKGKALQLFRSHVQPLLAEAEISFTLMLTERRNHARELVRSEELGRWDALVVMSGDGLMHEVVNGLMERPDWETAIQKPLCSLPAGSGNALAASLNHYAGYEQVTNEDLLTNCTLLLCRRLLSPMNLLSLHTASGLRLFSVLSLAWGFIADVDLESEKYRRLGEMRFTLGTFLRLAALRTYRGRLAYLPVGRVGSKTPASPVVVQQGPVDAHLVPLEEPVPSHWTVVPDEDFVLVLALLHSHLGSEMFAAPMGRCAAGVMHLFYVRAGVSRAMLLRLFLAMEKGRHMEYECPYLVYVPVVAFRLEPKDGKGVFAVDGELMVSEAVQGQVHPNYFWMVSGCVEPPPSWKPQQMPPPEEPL

In the case of `COc1cccc(-c2c[nH]c3c(N/N=C/c4ccncc4)ncnc23)c1`, the inhibition in assay [1] is 0.2%; in assay [2], 1.73%; in assay [3], -1%; in assay [4], 8.8%; in assay [5], 43.7%; in [6], 9.76%. For the same compound, the inhibition was determined as 9.01% in assay [7]; 2.82% in [8]; 1.73% in assay [9]; 2.96% in assay [10]; 16.8% in [11]; 1.94% in assay [12]. Besides, the inhibition was 10.6% in [13]; 2.57% in [14]; 2.88% in [15]; 3.57% in [16]; -1.66% in [17]; 2.88% in assay [18]. The inhibition was determined as 3.62% in assay [19] and 4.67% in assay [20].
